Measurements: PubChem BioAssay (Tox21)
Several values for one entry are separate records, joined by “and”; a condition that tells them apart may be missing. Equal entries are not always repeated. Results filed as inconclusive are left out. Entries that show only a call come without a potency. Some structures have more than one record in an assay (separate samples or runs), and their calls can disagree. Activity calls are given as the source filed them. Calls come from the whole dose curve; as a rule, active = well fitted cell-killing curve with a large enough effect in the repeat runs; inconclusive = weak or mixed curves, or effect the other way; inactive = flat fitted curve, though single readings scatter.

Assay: qHTS RealTime-Glo MT Cell Viability Assay in HEK293 cells - 32 hour (AID 1224868); note: nearly all actives have a fitted effect of over 50% in size
Conditions: RealTime-Glo luminescence; series mostly up to 76.8 µM
Description: National Center for Advancing Translational Sciences [NCATS]
NIH Chemical Genomics Center [NCGC]
U.S. Environmental Protection Agency [EPA]
National Institutes of Environmental Health Sciences [NIEHS]
National Toxicology Program [NTP]
U.S. Food and Drug Administration [FDA]
Measure of cell viability is critical in the cell-base assay. Analysis of cell viability is necessary for the characterization of cell responses to cytotoxic drugs and environmental stress. A RealTime-Glo MT Cell Viability Assay to monitor cell viability in real time of continues cell culture during 40 hours of compound treatment was used to screen Tox21 10K library compounds in Hek293 cells. The RealTime-Glo MT Cell Viability Assay is a nonlytic, homogeneous, bioluminescent method to measure cell viability in real time using a simple, plate-based method. The assay involves adding NanoLuc luciferase and a cell-permeant prosubstrate to cells in culture. Viable cells reduce the proprietary prosubstrate to generate a substrate for NanoLuc luciferase. This substrate diffuses from cells into the surrounding culture medium, where it is rapidly used by the NanoLuc Enzyme to produce a luminescent signal. The signal correlates with the number of viable cells, making the assay well suited for cytotoxicity studies.
Tox21 Assay Protocol Summary:
The mixture of Hek293 cell suspension and reagents were dispensed at 600cells/6 ul/well in 1536-well tissue culture treated black solid bottom plates using a Multidrop dispenser. After the assay plates were incubated at a 37 C/5% CO2 incubator for 5 hours, 23 nL of compounds dissolved in DMSO, positive and negative controls was transferred to the assay plate by a pintool work station. The plates were incubated at 37 C for 40 hours. The luminescence intensity were measured at 0h, 8h, 16h, 24h, 32h and 40h time points using ViewLux plate reader during compound treatment.
Potency is the fitted concentration of half-maximal effect.

| Compound | Potency |
| --- | --- |
| Cc1cnc(C2=NC(C)(C(C)C)C(=O)N2)c(C(=O)O)c1 (stereo not given) | inactive |
| CCCN(CCOc1c(Cl)cc(Cl)cc1Cl)C(=O)n1ccnc1 | 19.9 µM (active) and 27.5 µM (active) |
| COC(=O)C1(O)c2ccccc2-c2ccccc21 | inactive |
| c1ccc2c(c1)-c1cccc3cccc-2c13 | inactive |
| O=C(O)COc1cc(Cl)c(Cl)cc1Cl | inactive and 15.5 µM (active) |
| CCCCC(CC)CO[N+](=O)[O-] (stereo not given) | inactive |
| C=CC(=O)OCC | inactive |
| Cc1ccccc1 | inactive |
| CC[N+]1(C)CCCC(OC(=O)C(O)(c2ccccc2)c2ccccc2)C1 (stereo not given) | inactive |
| C[N+]1(CCF)[C@@H]2CC[C@H]1CC(OC(=O)C(O)(c1ccccc1)c1ccccc1)C2 (stereo not given in full) | inactive |
| CCOC(=O)c1cn2nc(OP(=S)(OCC)OCC)cc2nc1C | 13.8 µM (active) |
| CC(Cc1ccccc1)NCc1ccccc1Cl (stereo not given) | inactive |
| Cc1cccc(C)c1NC1=NCCCS1 | inactive |
| O=C([O-])c1ccccn1.O=C([O-])c1ccccn1.O=C([O-])c1ccccn1.[Cr+3] | inactive |
| NCCc1cc(O)c(O)cc1O | inactive |
| CCC(C)(C)c1ccc(O)c(C(C)(C)CC)c1 | 48.5 µM (active) and inactive |
| CCOP(=S)(S)OCC | inactive |
| CCOP(=S)(OCC)Oc1ccc(S(C)=O)cc1 (stereo not given) | inactive |
| CCCC(C)(COC(N)=O)COC(=O)NC(C)C (stereo not given) | inactive |
| SCc1ccccc1 | inactive |

| Compound | Potency |
| --- | --- |
| Cc1ccc2c(C)cccc2c1 | inactive |
| CC1(C)CC(=O)CC(C)(C)N1[O] | inactive |
| C=C(C)C(=O)OCCCCOC(=O)C(=C)C | inactive |
| CCCSP(=S)(OCC)Oc1ccc(SC)cc1 (stereo not given) | inactive |
| NC(=S)c1c(Cl)cccc1Cl | inactive |
| C=CCSSCC=C | inactive |
| CN(C)c1ccc(N=O)cc1 | 15.5 µM (active) and 21.9 µM (active) |
| O=[N+]([O-])O[C@H]1CO[C@H]2[C@@H]1OC[C@H]2O[N+](=O)[O-] | inactive |
| Nc1cc(Cl)cc(C(=O)O)c1Cl | inactive |
| CCCC[N+]1(C)[C@@H]2CC(OC(=O)[C@H](CO)c3ccccc3)C[C@H]1[C@@H]1O[C@@H]12 (stereo not given in full) | inactive |
| CN1C(=O)CN=C(c2ccccc2)c2cc([N+](=O)[O-])ccc21 | inactive |
| CN(C)C(=O)Nc1cccc(OC(=O)NC(C)(C)C)c1 | inactive |
| Nc1ccccc1C(=O)OCC(O)CO (stereo not given) | inactive |
| CCOc1cccc(C2(N3CCN(c4ccccc4)CC3)CCC(C)CC2)c1 (stereo not given) | inactive |
| O=CC=O | inactive |
| O=C(O)C(F)(F)C(F)(F)C(F)(F)C(F)(F)C(F)(F)F | inactive |
| O=C(Cc1ccccc1)OCCc1ccccc1 | inactive |
| c1ccc2sc(SNC3CCCCC3)nc2c1 | inactive |
| COc1cc(CC#N)cc(OC)c1OC | inactive |
| CCC(C)Cl (stereo not given) | inactive |
